Entries with a potency or affinity are not part of this list.
Each compound was assayed on Cryptococcus neoformans. Details: Concentration 32 ug.mL-1; ASSAY_TEST Inhibition of Fungal Growth; detection method Resazurin; Absorption (OD600-OD570); plate type 384well; NBS; CORNING #3640.

SMILES	Inhibition [%]
COc1nc(NC(C)=O)c(C#N)c(-c2ccccc2)c1C#N	-37.64
O=C1OC(c2ccccc2)=NC1=Cc1ccc(Cl)cc1	-3.18
N#Cc1cc(C#N)c(NCCC2CCN(Cc3ccccc3)CC2)nc1N	-88.16
CCOC(=O)C1=C(C)Nc2nc3c(c(N)c2C1c1cccc(OC)c1)CCCC3 (centres undefined)	-90.12
C1CNCCNCCNCCNC1	-3.46
N#Cc1cc(C#N)c(Cl)nc1N	-5.53
Nc1ccccc1C(=O)N/N=C/c1c[nH]c2ccccc12	0.1
Nc1c2c(nc3c1C(c1c(Cl)cccc1Cl)c1ccc4ccccc4c1O3)CCCC2 (centres undefined)	-7.78
C#CCN(C)c1nc(NC2CCN(Cc3ccccc3)CC2)c(C#N)c(-c2ccccc2)c1C#N	-29.11
CNC(=O)c1cc2cc(OCc3ccccc3)ccc2n1C	-45.34
COc1ccc(-c2cc(-c3cc4c(C)cc(C)cc4nc3Cl)cc(=O)[nH]2)cc1	0.64
Nc1c2c(nc3ccc([N+](=O)[O-])cc13)CCCC2	-74.97
CCOC(=O)C1=C(C)OC(N)=C(C#N)C1c1ccncc1 (centres undefined)	-58.29
CN1C/C(=C\Br)n2c1c(C#N)cc(C#N)c2=O	-48.49
O=C1C=C(Nc2ccccc2)C(=O)N1c1ccccc1	-3.49
Cl.N#Cc1cc(C#N)c(N2CCCC2)nc1Cl	-52.24
CCOC(=O)c1c(C)nc(NC2CCN(Cc3ccccc3)CC2)c(C#N)c1-c1ccccc1	-46.25
C#CCNc1nc(NCC#C)c(C#N)cc1C#N	23.66
Cc1cnc2ccc(Cl)cn12	1.56
CNC(=O)c1c(Cl)c2cc(OCc3ccccc3)ccc2n1C	-46.6

SMILES	Inhibition [%]
Cn1c(CO)cc2cc(OCCCC3CCN(Cc4ccccc4)CC3)ccc21	-53.31
N#CC1(Br)C(=NBr)Oc2c(ccc3ccccc23)C1c1ccc([N+](=O)[O-])cc1 (centres undefined)	-87.41
NNC(=O)C1(NC(=O)c2ccccc2)CC1c1cccc(O)c1 (centres undefined)	-0.7
N#CC1=C(Cl)Oc2c(ccc3ccccc23)C1c1ccc([N+](=O)[O-])cc1 (centres undefined)	-69.24
CC#CCN(C)Cc1cc2cc(OCc3ccccc3)ccc2n1C.O=C(O)C(=O)O	-0.27
NNC(=O)c1c[nH]c2ccc(OCc3ccccc3)cc12	0.02
C#CCN(C)Cc1cc2cc(OCCCCC3CCN(Cc4ccccc4)CC3)ccc2n1C.Cl	-16.02
CCOC(=O)c1c[nH]c2ccc(OC)cc12	-7.29
COc1ccc(C2C(C#N)=C(N)Oc3c2ccc2ccccc32)cc1 (centres undefined)	-40.73
Cc1cc(Br)cc(C)c1NC=C(C#N)C#N	-6.77
COC(=O)C1CCN(Cc2ccccc2)CC1	-2.37
O=C1OC(c2ccccc2)=NC12CC2c1ccc([N+](=O)[O-])cc1 (centres undefined)	-2.27
C#CCN(C)c1nc(OC)c(C#N)c(-c2ccccc2)c1C#N	-56.39
CC1=N/C(=C(\C)c2ccccc2)C(=O)O1	-3.17
Cl.OCC1CCN(Cc2ccccc2)CC1	-2.26
C#CCNc1nc(NCCCC2CCN(Cc3ccccc3)CC2)c(C#N)cc1C#N.Cl	-40.38
C#CCNc1ncccn1	-63.47
Cc1cnc(NC(=O)OC(C)(C)C)c(Br)c1	-60.78
C#CCN(C)Cc1cc2cc(OCc3ccc(OC)c4ncccc34)ccc2n1C	-26.86

— ChEMBL document CHEMBL4513135, “CO-ADD screening of IQOG CSIS (Spain) compounds”
